“And” between values parts separate entries of the source, which are not always exact repeats. Identical values can stand only once. Out of some 320,000 compounds screened, about 2,100 (0.66%) were called active.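 How the source made its calls: active means inhibition above the mean inhibition of all tested compounds plus 3 SD, set per campaign (cut at about 40% in these data); inactive means the rest.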 The sample as a whole holds a higher share of actives than the screen did. The source holds several records for some structures; these can differ, active in one and inactive in another.
target: Induced myeloid leukemia cell differentiation protein Mcl-1 (Homo sapiens) (UniProt Q07820); assay: MCL1-BIM peptide interaction disruptors – biochemical, fluorescence polarization, primary screen (AID 2057); details: GST-MCL1 / FITC-Bim-BH3 fluorescence polarization; at 10.9 µM; stronger effect = higher value;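 further: 0% = DMSO wells and 100% = unlabeled Bim-BH3 peptide control; higher means more loss of mP so more displacement of Bim peptide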
Sequence (Q07820 whole entry, looked up): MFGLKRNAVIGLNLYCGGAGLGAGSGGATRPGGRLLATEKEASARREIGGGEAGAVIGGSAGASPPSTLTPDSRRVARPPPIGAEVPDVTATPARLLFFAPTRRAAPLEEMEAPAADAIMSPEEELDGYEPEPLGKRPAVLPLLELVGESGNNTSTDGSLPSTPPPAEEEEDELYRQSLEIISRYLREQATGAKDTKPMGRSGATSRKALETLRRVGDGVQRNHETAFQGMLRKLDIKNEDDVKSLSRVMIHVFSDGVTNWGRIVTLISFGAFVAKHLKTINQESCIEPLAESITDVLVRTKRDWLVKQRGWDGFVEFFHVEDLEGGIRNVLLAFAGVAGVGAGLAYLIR

Row | SMILES | inhibition
1 | C[N+](C)(CCCCCC[N+](C)(C)CCCN1C(=O)c2cccc3cccc(c23)C1=O)CCCN1C(=O)c2cccc3cccc(c23)C1=O | -10.5% (inactive)
2 | O=C(COC(=O)/C=C/c1ccc(S(=O)(=O)N2CCCCCC2)cc1)NCc1ccccc1Cl | 5.88% (inactive)
3 | CC(=O)N(CC(O)CO)c1c(I)c(C(=O)NCC(O)CO)c(I)c(C(=O)NCC(O)CO)c1I (stereo not given) | -0.91% (inactive)
4 | CCn1c(SCc2ccccc2)nc2cc(OC)c(OC)cc2c1=O | 3.42% (inactive)
5 | NC(=O)C1=C[C@@H](c2ccc3c(c2)OCO3)C[C@@H](OCCCCO)O1 | 12.6% (inactive)
6 | O=[N+]([O-])c1cc([N+](=O)[O-])c(Oc2cc(F)cc(F)c2F)cc1NN1CCCCC1 | -1.7% (inactive)
7 | O=C(CC1N=C2c3ccccc3N=C(SCc3ccccc3Cl)N2C1=O)NCc1ccco1 (stereo not given) | 19.4% (inactive)
8 | CCOP1(=O)C=C(C(C)(C)C)OC1c1ccc(F)cc1 (stereo not given) | -0.66% (inactive)
9 | CCCN1C2=C(C(=O)CCC2)C(c2ccc(O)c(Br)c2)C2=C1CCCC2=O | 43.5% (active)
10 | CN(C)S(=O)(=O)c1ccc(N/C=C(\[N+](=O)[O-])S(=O)(=O)c2ccccc2)cc1 | 2.14% (inactive)
11 | CC(=O)c1ccc(NC(=O)CCc2nnc3ccc(NCc4ccco4)nn23)cc1 | 2.1% (inactive)
12 | CC(C)OC(=O)CN1C(=O)C(=O)c2ccccc21 | 3.82% (inactive)
13 | Cc1cc(Cl)ccc1NNC(=O)c1snnc1C | 6.52% (inactive)
14 | Cn1cnc2c1c(=O)n(Cc1ccccc1C#N)c(=O)n2C | 2.03% (inactive)
15 | Cc1csc(NC(=O)CSc2nc(=O)n(CCCN(C)C)c3c2CCC3)n1 | -0.83% (inactive)
16 | CCNC(=S)N(CCN(CC)CC)Cc1cc2cc3c(cc2[nH]c1=O)OCCO3 | 13.5% (inactive)
17 | O=C(NCCC1CCCCN1S(=O)(=O)c1ccc(Cl)cc1)C(=O)NCc1ccco1 (stereo not given) | 9.57% (inactive)
18 | COC(=O)c1sccc1NC(=S)Nc1ccc(C)cc1 | 13.5% (inactive)
19 | CC1CCN(C(=O)c2ccc(S(=O)(=O)Cc3cc(F)ccc3F)c([N+](=O)[O-])c2)CC1 | 6.72% (inactive)
20 | COc1ccccc1N1CCN(S(=O)(=O)CCNC(=O)c2ccc(OC(C)C)cc2)CC1 | -5.21% (inactive)
21 | CN(C(=O)COC(=O)c1cc(-c2ccco2)nc2ccccc12)C1CCS(=O)(=O)C1 (stereo not given) | 105% (active)
22 | COc1ccc2nc(SCc3ccccc3)nc(C)c2c1 | 1.99% (inactive)
23 | CCN(CC)CCNC(=O)c1sc2ncn(CC(=O)Nc3ccc(C)c(Cl)c3)c(=O)c2c1C | -4.53% (inactive)
24 | CCCCC(NC(=O)c1cccc(Br)c1)C(=O)O (stereo not given) | -0.19% (inactive)

Row | SMILES | inhibition
25 | Cc1cc(O)c(Sc2ccccc2)c(=O)o1 | 2.06% (inactive)
26 | COc1ccc(CNc2nc3c(c(=O)[nH]c(=O)n3C)n2Cc2ccccc2)cc1 | 5.54% (inactive)
27 | C=CCOc1cccc(C2C(C(=O)c3ccc(C)o3)=C(O)C(=O)N2c2nnc(C)s2)c1 (stereo not given) | 81.2% (active)
28 | Cc1ccc(C(=O)NC(=S)NCCN2CCOCC2)cc1 | 6.07% (inactive)
29 | Cc1ccc(C2Nc3cccc4cccc(c34)N2)cc1 | 53.9% (active)
30 | C#CCNC(=O)[C@H](Cc1ccc(C(=O)c2ccccc2)cc1)NC(=O)OC(C)(C)C | -1.48% (inactive)
31 | CCOC(=O)N1CCN(C(=O)C(C)NC(=O)c2ccco2)CC1 (stereo not given) | -1.38% (inactive)
32 | O=c1[nH]c2ccc(S(=O)(=O)N3CCCC3)cc2[nH]1 | 5.45% (inactive)
33 | Cn1ccs/c1=N\S(=O)(=O)c1ccc(C(C)(C)C)cc1 | 5.09% (inactive)
34 | COc1ccc(OC)c(C(C)NC(=S)Nc2ccc(S(=O)(=O)Nc3ncccn3)cc2)c1 (stereo not given) | 5.87% (inactive)
35 | CNC(=O)N1c2ccccc2C=Cc2ccccc21 | -1.86% (inactive)
36 | COC(=O)CCCCCN1C(=O)NC(c2ccc(-c3ccccc3)cc2)C(C(=O)OCc2ccccc2)=C1C (stereo not given) | 6.48% (inactive)
37 | CC(=O)Nc1cccc(C(=O)OCC(=O)c2ccc3c(c2)OCO3)c1 | 0.4% (inactive)
38 | N/C(=N\OC(=O)CCc1ccccc1)c1cccnc1 | 4.17% (inactive)
39 | C#CCOCCOCCOCCNc1nc(N2CCN(C(=O)CCCCCCCCCCNC(=O)[C@H](CCCCN)n3cc(C)nn3)CC2)nc(N2CCN(C(=O)CCCCCCCCCCNC(=O)[C@H](CO)n3cc(CCCSC)nn3)CC2)n1 | 14.4% (inactive)
40 | Cc1ccc(NS(=O)(=O)c2ccc(F)cc2)nc1 | 1.22% (inactive)
41 | COc1cccc(COc2ccc(N(C)S(=O)(=O)c3ccccc3)cc2)c1 | -7.28% (inactive)
42 | COc1cccc(NC(=O)C2C(c3ccccc3)C2(Cl)Cl)c1 (stereo not given) | 6.86% (inactive)
43 | COC(=O)c1c(NC(=O)c2ccc(S(=O)(=O)N3CCOCC3)cc2)sc2c1CCN(C(C)C)C2 | -0.44% (inactive)
44 | CN1C(=O)/C(=C\c2cc(Br)cs2)c2ccccc21 | -0.58% (inactive)
45 | Cc1cc(/C=C2\SC(=Nc3ccc(N4CCOCC4)cc3)N(C)C2=O)c(C)n1-c1cccnc1 | -2.16% (inactive)
46 | O=C(O)C1C2CC2CN1C(=O)c1ccc(Cl)cc1Cl (stereo not given) | 0.95% (inactive)
47 | N/C(=N\OC(=O)CCc1ccccc1)c1ccc(Cl)cc1 | 64.4% (active)
48 | Cc1c(Nc2cc(N3CCCC(C)C3)c3nonc3c2[N+](=O)[O-])c(=O)n(-c2ccccc2)n1C (stereo not given) | -0.42% (inactive)

Row | SMILES | inhibition
49 | OCC1(Cc2ccccc2C(F)(F)F)CCN(Cc2ccncc2)CC1 | 4.27% (inactive)
50 | Cc1ccc(OCC(=O)Nc2ccccc2Sc2ccc(Cl)cc2)c([N+](=O)[O-])n1 | 3.45% (inactive)
51 | COc1ccccc1N1CC(C(=O)NCCN2C(=O)S/C(=C\c3cccnc3)C2=O)CC1=O (stereo not given) | 14.4% (inactive)
52 | O=C(COC(=O)c1cccc(Br)c1)Nc1cccc2c1C(=O)c1ccccc1C2=O | -1.24% (inactive)
53 | Cc1ccc(/C=N/NC(=O)COc2ccccc2-c2ccccc2)cc1 | 66.9% (active)
54 | CCOc1ccc(C2C3=C(CCCC3=O)N(CC(=O)O)C3=C2C(=O)CCC3)cc1 | 17.6% (inactive)
55 | O=C(CCCn1c(SCC(=O)c2ccccc2)nc2ccccc2c1=O)NCC1CCCO1 (stereo not given) | 0.98% (inactive)
56 | Cc1nnc(NC(=O)/C=C/c2ccco2)s1 | 53.5% (active)
57 | Cc1cc2ccccc2n1CCC(=O)O | 49.7% (active)
58 | COCCn1c(SCC(=O)Nc2nc(C)cs2)nnc1C(C)C | -2.37% (inactive)
59 | Cc1cccc(C)c1Nc1c(-c2ccccc2O)nc2ncccn12 | 0.37% (inactive)
60 | CCC(CC)c1nnc(NC(=O)/C=C/c2ccco2)s1 | -2.29% (inactive)
61 | COc1ccccc1NC(=O)COC(=O)Cc1ccc(S(=O)(=O)N2CCCCC2)s1 | -0.05% (inactive)
62 | COc1ccc(OCC(=O)NCCS(=O)(=O)N2CCN(c3ccc(F)cc3)CC2)cc1 | 2.8% (inactive)
63 | Cc1ccc(/C=C(\C#N)C(=O)Nc2cccc3ncccc23)o1 | 138% (active)
64 | Nc1cccc2c1C(=O)N(Cc1nnc(-c3ccccc3Br)o1)C2=O | 54.3% (active)
65 | Cc1cc(C)cc(OCC(=O)Nc2ccc(N3CCOCC3)cc2N2CCOCC2)c1 | 1.14% (inactive)
66 | O=C(O)CCn1c(Cc2ccccc2)nc2ccccc21 | 1.68% (inactive)
67 | O=c1c2ccccc2oc2nc(C3CCCCC3)n(Cc3ccco3)c(=O)c12 | 2.28% (inactive)
68 | Cc1[nH]c2ccccc2c1CCN(Cc1cccs1)C(=S)NC(C)(C)C | 7.74% (inactive)
69 | COc1ccc(CCN2C(=O)N(c3ccc(OC)cc3)C(=O)C2CC(=O)Nc2ccc(OC)cc2)cc1 (stereo not given) | 2.06% (inactive)
70 | O=C(C1=C(O)C(=O)N(Cc2ccccc2)C1c1cccnc1)c1ccco1 (stereo not given) | 2.72% (inactive)
71 | CCCc1nc2c(c(=O)c3ccccc3n2C)c(=O)n1C1CCCCCC1 | -7.58% (inactive)
72 | Cc1ccc(C(=O)COC(=O)CCCC(=O)NC2CCCCC2)cc1[N+](=O)[O-] | -0.81% (inactive)

Row | SMILES | inhibition
73 | CCc1ccc(-c2cc(C)no2)cc1S(=O)(=O)NCCc1ccc(S(N)(=O)=O)cc1 | 7.69% (inactive)
74 | Cc1nn(C(=O)c2ccoc2C)c(N)c1-c1ccccc1 | 193% (active)
75 | CCOC(=O)N1CCN(Cc2nnc(-c3ccccc3Cl)o2)CC1 | 2.02% (inactive)
76 | CC(=O)N1CCC(C(=O)OCc2ccc(Cl)cc2)(c2ccccc2)CC1 | 7.68% (inactive)
77 | COc1ccc(C2CC(c3ccc(C)cc3)Nc3nc(N)nn32)cc1 (stereo not given) | -0.86% (inactive)
78 | CC(NCc1nc2ccccc2n1C)C12CC3CC(CC(C3)C1)C2 (stereo not given) | -2.96% (inactive)
79 | COC(=O)[C@H]1[C@H]2C[C@H]3c4[nH]c5ccccc5c4CCN3C[C@@H]2CC[C@@H]1O | 2.37% (inactive) and 78.5% (active)
80 | Cc1cc(C)c2c(-n3cccc3)c(C(=O)NNS(=O)(=O)c3ccc(F)cc3)sc2n1 | 13.1% (inactive)
81 | CCCCC(NS(=O)(=O)c1ccc(C)cc1)C(=O)Oc1ccc2c3c(c(=O)oc2c1)CCC3 (stereo not given) | 1.03% (inactive)
82 | C1=C(N2CCOCC2)/C(=C/c2nc3ccccc3[nH]2)CC1 | 105% (active)
83 | CN1C(=O)/C(=C/c2ccco2)SC1=Nc1cccc(C(=O)O)c1 | 44.5% (active)
84 | O=S(=O)([N-]c1nc2ccccc2nc1-[n+]1ccc(Cc2ccccc2)cc1)c1ccc(Br)s1 | 87.1% (active)
85 | C=CCNC(=O)CSc1nc2scc(-c3ccco3)c2c(=O)n1CC=C | -5.54% (inactive)
86 | CCOC(=O)c1c(NC(=O)/C=C/c2ccco2)sc(C)c1C | -7.18% (inactive)
87 | CCOc1ccc(C2=CC(c3ccccc3)n3ncnc3N2)cc1 (stereo not given) | 6.81% (inactive)
88 | CCOc1ccc(N(CC(=O)NCC2CCCO2)S(=O)(=O)c2ccc(C)cc2)cc1 (stereo not given) | -3.41% (inactive)
89 | CCOc1ccc(NC(=O)CN(C)C(=O)Cn2c(=O)cnc3ccccc32)cc1OCC | 3.26% (inactive)
90 | O=C(Nc1nccs1)c1cc(S(=O)(=O)N2CCOCC2)c(Cl)cc1Cl | 5.02% (inactive)
91 | COC(=O)c1sc(C(F)(F)F)c(-c2ccccc2)c1S(=O)(=O)N(C)C | 4.01% (inactive)
92 | COC(=O)C[n+]1cccc2ccccc21 | 195% (active)
93 | COc1ccc2oc(=O)c(C(=O)NCc3ccccn3)cc2c1 | 0.27% (inactive)
94 | COc1ccc(/C=N/NC(=O)c2ccncc2)cc1CN1CCCc2ccccc21 | 9.1% (inactive)
95 | CCCSc1ncccc1C(=O)O | -3.51% (inactive)

From PubChem BioAssay AID2057 (The Scripps Research Institute Molecular Screening Center, 2009)
